Bioassay records deposited in PubChem BioAssay by several laboratories.
Rows were chosen to be rich in hits. Some 8.7% of all compounds tested hit in one or more screens of this group.
Cav3 T inh = inhibitors of human Cav3.2 T-type calcium channel | O95180 | Cav3.2-expressing cells, Fluo-4 calcium fluorescence FDSS; hits give low values | B-score at 10 µM | 100,000 compounds, 4% hits | AID 449739;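 active means single-dose well whose peak fluorescence ratio is a statistical outlier from its plate by either plate-standardised score or position-corrected B-score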
PostGolgi ctrl = growth of the yeast control strain, post-Golgi counter-screen | efflux-deficient yeast background strain, growth absorbance A615, 16 h | inhibition, % at 10 µM | 98,000 compounds, 5% hits | AID 738
PostGolgi yeast = growth inhibition of a yeast mutant, post-Golgi transport screen | 98,000 compounds, 0.9% hits | inhibition, % at 10 µM | post-Golgi transport phenotypic cell assay;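 further: yeast cells grown in 1536-well plates; yeast grown about 18 h at 30C before absorbance read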
hDAT+cocaine = changed human dopamine transporter uptake under cocaine IC80; B-score at 10 µM; 110,000 compounds, 1.3% hits; LLC-PK1 hDAT cells, [14C]-dopamine uptake with cocaine IC80; actives deviate in either direction; Q01959;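 active means Z score or B-score, a plate-position-corrected score, falls beyond the plate's 99.7% confidence bounds, in either direction; inactive means both scores lie inside the 99.7% bounds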;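 further: scored against the spread of the other compound wells on the same plate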
TNAP act DEA = human TNAP activation, intermediate phosphate acceptor; activation factor at 20 µM; AID 813; purified TNAP, CDP-star luminescence, 100 mM DEA, 30 min; hits give high values; scale: 0 levamisole-inhibited, 1 vehicle-only enzyme; 64,000 tested, under 10 active;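 active means activation factor of at least 2 at 20 µM, relative to controls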
Smad3 FoxH1 inh = Smad3 (human) transcription factor binding inhibition; P84022; inhibition, % at 25 µM; TR-FRET Smad3/Dy647-FoxH1 peptide binding, europium anti-His; 88,000 compounds, 0.29% hits;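 active means compounds that reduce the energy-transfer binding signal between the protein and its labelled peptide by more than half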;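 further: 0% = Smad3 plus labelled peptide maximal FRET and 100% = peptide-only background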
Numbers without * were called inactive; / = no result shown; ! = a repeat was not active; [ ] = another dose, or the depositor's remark. Unless noted, no stated cut-off is given here; in the data, active means inhibition above about 30%; inactive means the rest.

SMILES	Cav3 T inh	PostGolgi ctrl	PostGolgi yeast	hDAT+cocaine	TNAP act DEA	Smad3 FoxH1 inh
O=C(CSc1nc2ccccc2c(=O)n1CCC(=O)N1CCCCC1)NCc1ccccc1	-0.69	16	3	0.33	1	6
COc1ccccc1-c1nc(S(=O)(=O)c2ccc(Cl)cc2)c(N(C)C)o1	2.7	24	11	-0.63	0.9	-10
COc1cccc(N=Cc2c(O)n(-c3cccc(C)n3)c(=O)c3ccccc23)c1	-0.27	17	1	2.6	/	2
Cc1ccccc1Nc1nc(N)nc(CN2C(=O)NC3(CCCCC3C)C2=O)n1 (configuration not stated)	1.1	-6	-10	-7.6*	1	2
CCCCn1c(SCC(=O)Nc2nc(C)cs2)nnc1-c1cccnc1	0.63	39*	-5	0.79	0.9	13
CCOc1ccccc1N1CCN(CC(=O)Nc2nnc(CC)s2)CC1	-0.031	1	8	-1.6	0.9	/
Cn1c(=O)c2c(nc(N3CCN(c4ccccn4)CC3)n2Cc2ccccc2Cl)n(C)c1=O	0.72	33*	-1	-0.028	/	/
Cc1cc(NCCCn2ccnc2)n2ncc(-c3ccc(Cl)cc3)c2n1	1.2	47*	7	4.1*	/	6
Cc1nn2c3ccccc3nc2c2ccccc12	1.3	16	0	-0.4	1	2
CC(=O)c1ccc(OCC(C)C)c(CN2CCCCC2)c1	-0.15	5	4	-0.77	0.9	-15
Cc1sc2ncnc(N3CCN(CCOc4ccc(Cl)cc4)CC3)c2c1C	-0.29	35*	-5	-1.1	/	-18
Cc1nn(Cc2ccccc2Cl)c2sc(C(=O)NCc3ccc4c(c3)OCO4)cc12	-3.5*	29	-4	1.2	/	-2
Cc1cc(C(F)F)n2nc(C(=O)Nc3cc(C)on3)nc2n1	0.0025	3	2	-0.63	/	/
Cc1[nH]c(=O)c(C#N)cc1-c1ccncc1	-1.7	/	/	-0.31	/	/
CCc1ccccc1NC(=O)/C(=C/c1ccco1)c1ccccc1	-5.5*	35*	-2	0.5	/	81*[fluorescence artefact?]
COC(=O)CSc1nc2ncccc2[nH]1	1.2	35*	6	0.59	/	12
CCC(c1nnnn1CCOC)N1CCN(c2cccc(C(F)(F)F)c2)CC1 (configuration not stated)	-0.018	11	5	0.47	0.9	/
Cn1nnc2cc(C(=O)NC(C)(C)C)ccc21	0.095	37*	4	-1.6	0.9	0
O=S1(=O)CCOC[C@H](Cc2ccccc2)N1Cc1ccccc1F	-0.12	/	/	-0.45	/	/
O=C(CC(=O)c1cc(Cl)ccc1O)c1ccccc1	-1.2	42*	90*	0.075	0.8	20
CCOC(=O)c1cccc(NC(=O)CS(=O)(=O)Cc2nc(-c3cccc(OC)c3)oc2C)c1	-5.2*	0	-6	0.02	0.8	14
NC(=O)[C@@H]1CC2(CC(c3cccc(NC(=O)CC(c4ccccc4)c4ccccc4)c3)=NO2)CN1C(=O)[C@@H]1CCC(=O)N1 (some centres not stated)	0.33	/	/	-1	/	/
NC1=NC[C@H](Cc2ccc(O)cc2)N1CCCCC1CCCCC1	-0.18	/	/	-4.1*	/	/
CC(C)Cn1c(=O)c2ccccc2c2ccccc2c1=O	-1.4	33*	3	0.026	1	-5
CC(C)COn1c(=S)[nH]c2ccccc2c1=O	0.56	38*	1	-0.38	/	5
SMILES	Cav3 T inh	PostGolgi ctrl	PostGolgi yeast	hDAT+cocaine	TNAP act DEA	Smad3 FoxH1 inh
CCOC(=O)C(NC(C)=O)C(=O)O (configuration not stated)	0.76	2	-1	-0.43	/	2
Cc1c(C=O)c2ccccn2c1C(=O)c1ccccc1	-0.79	3	-4	0.1	/	6
CC(C)N(Cc1nc(-c2ccccc2)no1)S(=O)(=O)c1ccccc1	-3.7	16	-4	0.015	0.9	-1
CCOc1ccc2c(c1)nc(SCC(=O)c1ccc(Br)s1)n2C	-1.1	0	5	0.066	/	/
CC(c1ccccc1)C1C(C#N)=C(N)OC2=C1C(=O)CC(C)(C)C2 (configuration not stated)	0.41	14	-1	2.8*	0.8	-3
Cn1c(=O)c2c(nc(N3CCc4ccccc4C3)n2Cc2ccccc2F)n(C)c1=O	-3.7	47*	9	-1.2	1	0
COc1cccc(N2CCN(c3c(C#N)c(C(F)(F)F)nn3C)CC2)c1	-0.15	51*	1	0.47	/	-7
Cc1ccccc1S(=O)(=O)Cc1ccc(C(=O)NCc2cccs2)o1	0.086	18	-4	-8.4*	/	-11
O=C(O)c1ccccc1-c1ccccc1C(=O)Nc1ccccc1	-0.059	14	5	0.69	/	/
CCn1c(=O)cc(N2CCC3(CC2)OCCO3)[nH]c1=O	0.38	0	5	-0.86	0.9	13
CC1CCN(c2ccccc2NC(=S)NC(=O)c2cccs2)CC1	-6.3*	16	-5	-0.98	/	/
CC(C)NC(=O)C1CCN(C(=O)c2cc3sccc3n2Cc2ccc(F)cc2)CC1	-0.45	4	-1	-0.03	0.9	5
Cc1cccc(S(=O)(=O)Nc2ccc(C)c3c2OC(C)(C)C3)c1	-3.5	9	1	0.48	/	-2
O=C(CCSc1nnc(-c2ccncc2)o1)Nc1ccc(Cl)cc1	/	99*	102*	0.97	0.8	14
CCCCCn1c(CN(C)Cc2ccccc2)nc2c1c(=O)n(C)c(=O)n2C	-2.9	17	-5	0.95	0.8	4
COc1ccccc1C(CCN(Cc1cccs1)C(C)=O)c1ccco1 (configuration not stated)	-5*	38*	0	0.76	1	24
CCOC(=O)c1c(N)sc(C(=O)N(C)C)c1CN1CCOCC1	0.3	11	20	-0.91	/	/
CC(NC(=O)c1cccs1)C(=O)NC1=NCCS1 (configuration not stated)	0.15	1	1	0.026	0.9	-2
C=CCOC(=O)C1=C[C@H](c2ccc(C(F)(F)F)cc2)C[C@H](OCCCCO)O1	-0.46	/	/	-0.25	/	/
COc1cc(N)n(S(=O)(=O)c2ccc(C)cc2)n1	0.33	/	/	-1	/	/
O=C(Cc1ccccc1)N/N=C/c1cccs1	0.13	9	14	0.37	/	/
Cc1nc(N)nc(-c2ccccc2O)n1	-0.03	12	0	-0.44	/	14
O=c1/c(=C/c2ccc([N+](=O)[O-])cc2)sc2n1CCCN=2	0.53	4	-7	-1.3	/	/
CCOC(=O)c1c(-c2ccc(C)o2)csc1NC(=O)CSc1nnc(C)s1	-6.2*	23	-6	0.85	0.8	-5
CC(C)N(Cc1nc(-c2ccc(Cl)cc2)no1)C(=O)C(c1ccccc1)c1ccccc1	-4.3*	20	0	0.41	/	13
